In PubChem BioAssay AID1851 (National Center for Advancing Translational Sciences (NCATS), 2009):
Out of some 16,000 compounds screened, about 5,100 (32%) were called active. About 25% were inconclusive and are not listed. The call rests on the fitted dose curve; in most records, active means well fitted curve in the direction sought with a large enough effect; inconclusive means small, poorly fitted or top-dose-only effect, or effect the other way; inactive means no such curve, though single readings can be large or run the other way. The list shows a part of the results.

target: Cytochrome P450 3A4 (Homo sapiens) (UniProt P08684); assay: Cytochrome panel assay with activity outcomes; conditions: recombinant CYP, pro-luciferin dealkylation, luminescence, p450-cyp3a4; series mostly up to 57.1 µM
Sequence (P08684 whole entry, looked up): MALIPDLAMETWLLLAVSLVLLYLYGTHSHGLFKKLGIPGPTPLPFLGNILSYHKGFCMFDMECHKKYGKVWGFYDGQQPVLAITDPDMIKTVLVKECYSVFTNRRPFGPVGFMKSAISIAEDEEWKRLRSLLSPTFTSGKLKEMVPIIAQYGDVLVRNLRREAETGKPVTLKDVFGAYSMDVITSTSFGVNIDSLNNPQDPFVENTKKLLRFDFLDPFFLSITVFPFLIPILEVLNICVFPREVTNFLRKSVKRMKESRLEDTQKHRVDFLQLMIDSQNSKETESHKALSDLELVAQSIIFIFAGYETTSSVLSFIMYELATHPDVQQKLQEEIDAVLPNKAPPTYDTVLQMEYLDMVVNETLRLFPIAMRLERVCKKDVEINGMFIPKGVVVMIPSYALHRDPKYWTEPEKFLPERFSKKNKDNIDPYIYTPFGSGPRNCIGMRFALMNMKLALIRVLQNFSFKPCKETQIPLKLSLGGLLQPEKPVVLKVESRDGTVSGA
On the % scale 0 is the no-effect control and ±100 the full control effect.

AC50, inactive:
O=C(NC1(C(F)(F)F)C(=O)Nc2c1c(=O)[nH]c(=O)n2-c1ccc(F)cc1)c1cccnc1 (centres undefined)
Cc1noc(C)c1-c1ccc2ncnc(NC3CCNCC3)c2c1
Cc1ccc(C(=O)Nc2cc3c(oc2=O)CCCC3=O)cc1
CN(C)C(=O)c1ccc(-c2ccc3ncnc(NC4CCNCC4)c3c2)cc1
CCC(=O)NC(NC(=O)CC)C(Cl)Cl
CC(=O)N1CCN(c2nc(C)nc3sc4c(c23)CCC(C)C4)CC1 (centres undefined)
CC(Oc1ccc(Cl)cc1)C(=O)/C=C/N(C)C (centres undefined)
N#Cc1cccc(-c2ccc3ncnc(NC4CCNCC4)c3c2)c1
O=C1CS/C(=C\[N+](=O)[O-])N1c1ccc(OC(F)(F)F)cc1
COC(=O)CNC(=O)/C=C/c1ccc(OC)cc1
O=C(/C=C/c1ccc(Cl)cc1)Nc1ccc(N2CCCCC2)cc1
C[C@@H](CN1CCC(Cc2ccccc2)CC1)[C@@H](O)c1ccc(O)cc1
Cc1nc(C(=O)Nc2ccc(Cl)cc2Cl)nn1-c1cc(OC(C)C)c(Cl)cc1Cl
CC(=O)Oc1ccccc1C(=O)Oc1ccccc1C(=O)O
C[C@@]1(C(NC(=O)Cc2ccc(C(F)(F)F)cc2)c2ccc(-c3ccccc3)cc2)C[C@H]1C1CCCCC1 (some centres undefined)
CN1CCN(CC(O)c2ccccc2)CC1 (centres undefined)
CN(Cc1cnc2nc(N)nc(N)c2n1)c1ccc(C(=O)N[C@H](CCC(=O)O)C(=O)O)cc1
CCOC(=O)c1cc(C(=O)OCC)cc(-n2cc(O)c(C(=O)OCC)n2)c1
C[C@@]12CC3CC(N)(C1)C[C@@](C)(C3)C2
CN(C)c1ccc(NC(=O)c2cccc(N3C(=O)C4C5C=CC(C5)C4C3=O)c2)cc1 (centres undefined)

AC50, active:
N#Cc1c(Cl)cccc1-n1ccnc1 1 µM
Cc1ncc([N+](=O)[O-])n1CCOC(=O)NC(NCc1ccccc1)C(Cl)(Cl)Cl (centres undefined) 15.8 µM
O=S1(=O)C=C(SCc2cccc(Cl)c2)Nc2ccccc21 2 µM
O=C(CC1CCCC1)Nc1ccc2c(c1)CCC2 14.1 µM
CC1(C)CC(=O)C2=C(C1)N(c1ccc(F)cc1)C(N)=C(C#N)C2c1cccs1 (centres undefined) 1 µM
CCOc1cc(-c2noc(N)c2C#N)cc(OCC)c1OCC 0.2 µM
CC(C)N1CCN(c2ccc(OC[C@@H]3CO[C@@](Cn4cncn4)(c4ccc(Cl)cc4Cl)O3)cc2)CC1 1.58 µM
CC(C)(C=O)Cc1cc(C(C)(C)C)c(O)c(C(C)(C)C)c1 12.6 µM
Cc1ccc(Nc2ncccc2C(=O)NCc2cccs2)c(C)c1 12.6 µM
O=C1CC(SC(=Nc2ccccc2)Nc2ccccc2)C(=O)N1c1cccc(Cl)c1 (centres undefined) 11.2 µM
COc1cccc(C(CC(=O)Nc2cccc3ccccc23)NC(=O)c2ccccc2)c1 (centres undefined) 2.24 µM
CCOc1cc(C2CC(=O)c3c(ccc4ccccc34)N2)ccc1O (centres undefined) 10 µM
COc1ccc(C(C(=O)NC2CCCCC2)N2CCC3(CC2)OCCO3)cc1 (centres undefined) 4.47 µM
COC(=O)[C@@H]1CC[C@H](C)[C@@H](c2ccc(C)cc2)N1C(=O)c1ccc(/C=N\OC[C@@H](C)[C@H](OCc2ccccc2)C(C)C)cc1 3.98 µM
Nc1nc(=S)[nH]c2c1C1(CCCC1)Cc1ccccc1-2 20 µM
CN(C)Cc1ccccc1-c1nccc(NC2CC2)n1 15.8 µM
C(=N\N1CCN(C2c3ccccc3-c3ccccc32)CC1)/c1cccnc1 12.6 µM
CCCCC(=O)N/N=C(\C)CC(=O)Nc1cc(Cl)ccc1OC 4.47 µM
COCCn1c(=O)c(-c2cc(F)cc(F)c2)nc2cnc(Oc3ccc(OC)cc3)nc21 3.16 µM
COc1ccccc1-c1nc(NCc2cnc(C)cn2)c2ccccc2n1 15.8 µM
Cc1cc(C)c(Cn2cnc(-c3ccc([N+](=O)[O-])cc3)c2)c(C)c1 7.94 µM
Cc1ccccc1C(C(=O)NC1CCCC1)N(C(=O)Cc1cccs1)c1ccc2c(c1)OCCO2 (centres undefined) 1 µM
Cc1cc(C(=O)NNC(=S)NC(C)c2ccccc2)c2ccccc2n1 (centres undefined) 14.1 µM
COc1cc(C2C(C(=O)OCCC#N)=C(C)NC3=C2S(=O)(=O)c2ccccc23)cc(OC)c1OC (centres undefined) 5.01 µM
CN=C1N[C@H](c2ccccc2)N(c2ccccc2)S1 31.6 µM
c1cncc(CNc2nc(-c3ccc4c(c3)OCO4)nc3ccccc23)c1 0.316 µM
O=C(Cn1cccc1C(=O)c1ccccc1)NCc1cccs1 10 µM
Nc1ccc(Sc2cnn(-c3ccccc3)c(=O)c2Cl)cc1 8.91 µM

activity, negative = inhibition, inactive:
Nc1c(N=Nc2cccc(Cl)c2)c(=O)[nH]n1-c1ccccc1 -21.9% [at 2.29 µM]
C#CCCCO/N=C1/C[C@@H](O)[C@@H](O)[C@@H]2[C@@H]3C(=O)N(CC)C(=O)[C@H]3CC[C@H]12 -27.7% [at 11.4 µM]
N#CC(c1ccc(Cl)cc1)c1nc2ccccc2nc1C(F)(F)F (centres undefined) 15.3% [at 2.29 µM]
NCCSCCC(=O)O -1.66% [at 11.4 µM]
CCCCNN -7.03% [at 11.4 µM]
CC(C)NCCCOc1ccc(Cl)cc1Br 6.16% [at 2.29 µM]
Cc1cc2c(c(=O)o1)[C@@H](O)[C@H]1O[C@@H]1C2=O -17.6% [at 11.4 µM]
CC[C@@H]1CC(=O)N(SC[C@H](N)C(=O)O)C1=O -4.06% [at 11.4 µM]
CO[C@]1(NC(=O)C2SC(=C(C(N)=O)C(=O)O)S2)C(=O)N2C(C(=O)O)=C(CSc3nnnn3C)CS[C@H]21 (some centres undefined) -2.24% [at 25.6 µM]
CCOC(=O)C1=C(CSc2nc(-c3ccccc3)ccc2C#N)OC(N)=C(C#N)C1c1ccc(OC)cc1 (centres undefined) -22.9% [at 2.29 µM]
COC(=O)c1ccccc1OCC(=O)N1CCN(c2ccc(OC)cc2)CC1 -29.6% [at 11.4 µM]
CCN(CC(=O)Nc1ccc2c(c1)OCCO2)C(=O)c1cccc(S(=O)(=O)N2CCOCC2)c1 -20.1% [at 11.4 µM]
CCCCc1cc2ccccc2c(OCCN(C)C)n1 -17.9% [at 25.6 µM]
O=C(Nc1ccc2c(c1)Cc1ccccc1-2)[C@@H]1[C@H](C(=O)O)[C@]2(Cl)C(Cl)=C(Cl)[C@@]1(Cl)C2(Cl)Cl -22% [at 11.4 µM]
Cc1ccc(-c2nn(-c3ccccc3)cc2/C=N/NS(=O)(=O)c2ccccc2)cc1 -20.9% [at 2.29 µM]
O=C(c1cccs1)n1nc(-c2ccc(Cl)cc2)nc1NCc1ccco1 -4.78% [at 2.29 µM]
